Screening data as filed in PubChem BioAssay.
A selection: hits, their analogues and other compounds. The true share with any hit is near 4.2%.
S1P4 agonist: activates the human S1P4 receptor. S1P4-expressing cell line, agonist reporter assay. activation, % at 4.98 µM. 220,000 compounds, 0.35% hits. O95977; in the data active means activation above about 11%;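 further: 0% = DMSO vehicle and 100% = reference agonist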
Target sequence (O95977 whole entry, looked up): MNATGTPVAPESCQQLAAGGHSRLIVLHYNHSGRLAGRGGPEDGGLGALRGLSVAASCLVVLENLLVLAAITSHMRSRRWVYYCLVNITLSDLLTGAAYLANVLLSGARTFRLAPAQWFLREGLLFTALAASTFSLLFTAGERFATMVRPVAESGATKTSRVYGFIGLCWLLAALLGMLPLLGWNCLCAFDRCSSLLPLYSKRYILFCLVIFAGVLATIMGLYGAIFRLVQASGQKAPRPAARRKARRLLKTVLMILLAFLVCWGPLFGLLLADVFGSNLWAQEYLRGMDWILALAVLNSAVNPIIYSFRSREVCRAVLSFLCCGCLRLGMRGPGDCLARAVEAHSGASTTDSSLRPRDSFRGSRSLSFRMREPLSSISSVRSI
CHOP inh: CHOP inhibition in unfolded protein response; inhibition, % at 10 µM; 220,000 compounds, 3.8% hits; CHO-K1 CHOP-promoter luciferase, tunicamycin-induced, 15-18 h;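 active means compounds that reduced the stress-induced luciferase reporter signal by more than about 70% of percent inhibition, limit read from the data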;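 further: 0% = tunicamycin plus vehicle and 100% = wells without tunicamycin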
Hsp70 act: Hsp70 transcriptional activation, primary screen. HeLa Hsp70 promoter luciferase reporter, luminescence; scaled: vehicle 0, proteasome-inhibitor control 100%. 200,000 compounds, 0.04% hits. AID 1203. activation, % at 10 µM;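 active means activation above the mean across all tested compounds plus 3 SD, cutoff set per campaign, cut at about 5.5% in these data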;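 further: 100% = MG132 at 30 µM as the positive control and 0% = DMSO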
S1P4 antag: antagonists of human S1P4 receptor | inhibition, % at 4.98 µM | S1P4-expressing cells, antagonist mode, reporter read-out | O95977 | 220,000 compounds, 0.26% hits; in the data active means inhibition above about 29%;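 further: 0% = wells stimulated with agonist and 100% = vehicle wells without agonist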
S1P4 ag conf: human S1P4 agonism, confirmation. shares compounds with S1P4 agonist. S1P4 agonist cell-based reporter assay. activation, % at 4.98 µM. 740 compounds, 7% hits; in the data active means activation above about 12%;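 further: 0% = vehicle and 100% = full reference agonist response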
S1P1 agonist: human S1P1 agonism as S1P4 agonist counter-screen; shares compounds with S1P4 agonist; S1P1 agonist cell-based assay, activation; activation, % at 4.98 µM; 740 compounds, 4% hits; AID 1563; in the data active means activation above about 21%;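 further: 0% = vehicle wells and 100% = reference agonist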
The depositor's hits bear a star; . = no result shown.

SMILES	S1P4 agonist	CHOP inh	Hsp70 act	S1P4 antag	others
CN(C)c1ccc(NC(=O)CN2C(=O)CN=C(c3ccccc3)c3cc(Cl)ccc32)cc1	2	53	0	2
CC(O)(CS(=O)(=O)c1cccc(C(F)(F)F)c1)C(=O)Nc1cccc(C(F)(F)F)c1 (centres undefined)	-2	72*	0	-14
Cc1cccc(-n2c(O)c(C)c(=O)[nH]c2=S)c1	56*	3	0	-6	S1P4 ag conf=-2;S1P1 agonist=1
CCCCn1c(O)c(C(CC)=Nc2ccc(OCC)cc2)c(=O)[nH]c1=O	1	91*	0	0
COc1cccc(C(=O)C2CCCN(Cc3ccc4nsnc4c3)C2)c1 (centres undefined)	2	17	0	-2
O=P(Nc1cccc(F)c1)(Oc1ccccc1F)Oc1ccccc1F	0	76*	.	0
CC12CNCC(C)(CNC1)C2O (centres undefined)	1	88*	0	-12
CN(CC(=O)Nc1ccccc1-c1ccccc1)C1CCCCC1	0	83*	0	-12
CC(C)CC(=O)NC(Oc1ccc(Cl)cc1)C(Cl)(Cl)Cl (centres undefined)	-1	72*	0	-4
CCCNS(=O)(=O)c1ccc(OCC(=O)N2CCN(Cc3ccc4c(c3)OCO4)CC2)cc1	1	.	0	-14
Cc1cc(Br)ccc1N1C(=O)CC(=O)NC1=O	-1	35	0	-22
CN1C(=O)C(=Cc2ccccc2OCc2ccccc2Cl)C(=O)N(C)C1=O	1	-1	0	-16
CCOC(=O)C1=C(N)OC2=C(C(=O)CCC2)C12C(=O)Nc1ccccc12 (centres undefined)	2	6	0	-19
O=C(/C=C/c1ccccc1)c1c(O)n(CCc2ccccc2)c(=O)[nH]c1=O	0	92*	1	-9
CCCCC1(CCCC)C(=O)NC(=Nc2cccc(C)c2)NC1=O	-1	80*	0	1
Cc1cccc(OP(=O)(Oc2ccccc2)OC(c2ccccc2)C(F)(F)F)c1 (centres undefined)	2	76*	0	3
CCCCCCN1CCN(c2ccccc2Cl)CC1	1	63	-1	-13
Fc1ccc2c(c1)nnn2C1CCN(Cc2c(Cl)cccc2Cl)CC1	1	40	0	-15
CC1=C(C(=O)O)N2C(=O)C(NC(=O)Cc3ccccc3)C2SC1 (centres undefined)	0	-12	.	-18
O=C(/C=C/c1ccc2c(c1)OCO2)c1c(O)n(CCc2ccccc2)c(=O)[nH]c1=O	0	12	.	-3
Cc1ccc(/C=C2\C(=O)NC(=S)N(c3ccccc3F)C2=O)s1	0	107*	0	5
Cc1ccc(S(=O)(=O)NCCC(=O)Nc2ccc(Cl)cc2C(=O)c2ccccc2)cc1	2	94*	0	-21
CCCc1nc2ccc(Br)cc2c(=O)n1-c1ccc([N+](=O)[O-])c(C(F)(F)F)c1	1	12	-1	-2
O=c1[nH]c(=S)n(CCC2=CCCCC2)c(O)c1/C=N/Nc1ccccc1	0	73*	.	-9
Cc1ccc(NP(=O)(Oc2ccccc2F)Oc2ccccc2F)cc1C	0	30	0	-6
SMILES	S1P4 agonist	CHOP inh	Hsp70 act	S1P4 antag	others
O=P(Nc1c(Cl)cccc1Cl)(c1ccccc1)c1nc2c(s1)CCCC2 (centres undefined)	3	7	0	2
CC(C)CCn1c(=O)c(C(=O)Nc2ccccc2S(N)(=O)=O)c(O)c2ccccc21	-1	92*	0	15
CCCCn1c(O)c(C(C)=NC(C)c2ccccc2)c(=O)[nH]c1=O (centres undefined)	0	26	0	-22
O=c1[nH]c(=S)n(CCC2=CCCCC2)c(O)c1C=NC1CCN(Cc2ccccc2)CC1	-4	81*	2	7
CC(=O)c1ccc2c(c1)C1C(Cl)C(Sc3ccccc3[N+](=O)[O-])CC1C(C(=O)O)N2 (centres undefined)	3	4	0	-8
CCn1nc(/C=C/c2ccccc2)nc2c(=O)n(C)c(=O)nc1-2	3	105*	0	12
Cc1cccc(-n2c(O)c(C=NCCN3CCCCC3)c(=O)[nH]c2=O)c1	0	0	.	5
CCCCn1c(O)c(C(CC)=NC(C)c2ccccc2)c(=O)[nH]c1=O (centres undefined)	-3	81*	0	28
CC1CN(CCc2ccccc2)CC(C)O1 (centres undefined)	0	3	0	4
O=c1[nH]c(=S)n(C2CC2)c(O)c1C=Nc1cccc(C(F)(F)F)c1	0	95*	0	-3
C[N+]1(CC2COC(c3ccco3)O2)CCCCC1 (centres undefined)	2	-14	0	-11
Cc1ccc(-n2c(O)c(/C=N/c3ncc(Br)cc3Br)c(=O)[nH]c2=O)cc1	0	74*	0	-11
CCOc1ccc(NC(=O)C2C3c4ccccc4C(c4ccccc43)C2C(=O)O)cc1 (centres undefined)	1	0	0	-2
O=c1c2ccccc2nc(-c2ccco2)n1-c1ccccn1	2	42	0	-3
O=C1NC(=O)C(=Cc2ccccc2OCCOc2ccc([N+](=O)[O-])cc2)C(=O)N1	2	-11	0	-28
Clc1cccc(N2CCNCC2)c1	.	-12	.	.
Cc1ccc(C)c(CN2CCC(n3nnc4cc(F)ccc43)CC2)c1	0	75*	0	-13
Cc1cccc(NP(=O)(Oc2ccccc2F)Oc2ccccc2F)c1	0	78*	0	-10
CCN(CC)CCNC(=O)c1c(O)c2ccccc2n(Cc2ccccc2)c1=O	0	-20	0	-23
Cc1ccc(OCC(=O)Nc2ccc(Cl)cc2C(=O)c2ccccc2)cc1	-1	12	-1	-6
CC(C)c1ccc(N2C(=O)NC(=O)/C(=C\C=C\c3ccco3)C2=O)cc1	1	104*	1	14
O=C(Cc1ccc(Br)cc1)N1CCN(Cc2ccccc2)CC1	2	17	0	-32
CCOC(=O)c1c(NC(NC(=O)CF)C(Cl)(Cl)Cl)sc2c1CCCC2 (centres undefined)	1	74*	0	-21
CCOC(=O)c1c(-n2c(C)cc(/C=C3/C(=O)NC(=O)N(CC)C3=O)c2C)sc2c1CCCC2	4	.	0	-10
C[C@@H]1C[C@H]2OC(=O)C3(CO3)[C@H]2[C@H](O)[C@]2(C)C(=O)C3OC3[C@@H]12 (some centres undefined)	.	106*	.	.
CCn1c(O)c(/C=N/NC(=O)c2ccccc2)c(=O)[nH]c1=S	1	-4	.	9
CC(C)[C@H]1C(=O)O[C@H](C(C)C)C(=O)N(C)[C@@H](C(C)C)C(=O)O[C@H](C(C)C)C(=O)N(C)[C@@H](C(C)C)C(=O)O[C@H](C(C)C)C(=O)N1C	0	93*	0	10
CCCCn1c(O)c(C(C)=NCc2cc(OC)cc(OC)c2)c(=O)[nH]c1=O	1	7	0	8
